Where “and” joins values, the source holds several entries; their conditions need not be identical. Equal values may be shown once. Calls of active or inactive are those of the source. Unless noted, no rule for the calls is given here.
Legend:
[1] = CRL2098 osteosarcoma cell growth inhibition, synergistic combos for chromothripsis tumors, BGB or cisplatin IC20 combos (AID 1671454; in the data active = inhibition above about 80%;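 also: cells exposed for 96 h before readout; 0% = vehicle DMSO and 100% = killing by high DMSO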); conditions: CRL2098 osteosarcoma cells, drug combinations, stronger effect = higher value
[2] = HD-MB03 medulloblastoma cell growth inhibition, synergistic combos for chromothripsis tumors, BGB or cisplatin IC20 combos (AID 1671455; in the data active = inhibition above about 83%;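 also: 0% = vehicle DMSO and 100% = high DMSO as cytotoxic control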); conditions: HD-MB03 medulloblastoma cells, stronger effect = higher value
[3] = UWB1.289 ovarian carcinoma cell growth inhibition, synergistic combos for chromothripsis tumors, BGB or cisplatin combos (AID 1671456; in the data active = inhibition above about 80%;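 also: cells exposed to compound for four days; 0% = vehicle DMSO and 100% = killing by high DMSO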); conditions: UWB1.289 ovarian carcinoma cells, stronger effect = higher value
[4] = LFS_MB_2R medulloblastoma cell growth inhibition, synergistic combos for chromothripsis tumors, cisplatin combos (AID 1671457; in the data active = inhibition above about 80%;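 also: cells exposed to compound for four days before readout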); conditions: LFS_MB_2R medulloblastoma cells, stronger effect = higher value
[5] = MDA-MB-436 breast carcinoma cell growth inhibition, synergistic combos for chromothripsis tumors, BGB or cisplatin combos (AID 1671458); conditions: MDA-MB-436 breast carcinoma growth inhibition, drug combinations, stronger effect = higher value;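 also: cells exposed for 96 hours; 0% = vehicle DMSO and 100% = killing by high DMSO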
[6] = UWB1.289_BRCA1 ovarian cancer growth, cell-based, BGB or cisplatin combinations (AID 1671459; in the data active = inhibition above about 80%); conditions: UWB1.289 BRCA1 ovarian carcinoma, drug combinations, stronger effect = higher value
[7] = human astrocyte viability loss, single and combined drugs, cytotoxicity control for chromothriptic childhood tumor combination screen, cell-based, BGB or cisplatin IC20 combos (AID 1671460; in the data active = inhibition above about 80%;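 also: cells exposed to compounds for 96 hours before viability readout; 0% = vehicle and 100% = killing control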); conditions: Human astrocytes, drug combinations, stronger effect = higher value
[8] = growth inhibition of BT084 medulloblastoma cells, cell-based, ICGC_MB145, cisplatin and BGB IC40 combos (AID 1671461; in the data active = inhibition above about 80%;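 also: cells exposed to drugs for 96 hours; 0% = vehicle DMSO and 100% = high DMSO full killing control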); conditions: drug combinations, stronger effect = higher value
[9] = growth inhibition of RCMB18 medulloblastoma cells, cell-based, cisplatin and BGB IC40 combos (AID 1671462; in the data active = inhibition above about 80%;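 also: cells exposed to compound for four days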); conditions: stronger effect = higher value
[10] = growth inhibition of CRL1545 osteosarcoma cells, cell-based, cisplatin and BGB IC20 combos (AID 1671464; in the data active = inhibition above about 80%;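 also: cells exposed to compound for 96 hours before readout; 0% = vehicle DMSO and 100% = high DMSO killing control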); conditions: stronger effect = higher value
[11] = antimalarial activity against Dd2 strain (AID 2302;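 active = growth inhibition above 50% at the single 2 µM test dose, taken to imply half-maximal potency below 2 µM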;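 also: 0% = DMSO untreated growth and 100% = chloroquine plus artemisinin killed control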); conditions: P. falciparum Dd2 in RBCs, LDH growth readout, 72 h; at 2 µM; stronger effect = higher value
[12] = HepG2 cytotoxicity, primary screen, cytotoxicity control for P. falciparum antimalarial project, cell-based, ATP luminescence (AID 2303;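 active = inhibition above 50%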;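 also: 0% = DMSO wells and 100% = digitonin-killed cells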); conditions: HepG2 viability, 24-48 h, at 10 µM, stronger effect = higher value
[13] = target: L-lactate dehydrogenase (Plasmodium falciparum (isolate CDC / Honduras)) (UniProt Q27743); test: PfLDH activity inhibition – cell lysate, 3D7 strain, counter-screen for P. falciparum growth inhibition project (AID 2304);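 also: 0% = vehicle and 100% = reference inhibitor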; conditions: P. falciparum 3D7 crude extract, LDH APAD/NBT absorbance; at 2 µM; stronger effect = higher value
Chain of L-lactate dehydrogenase (Plasmodium falciparum (isolate CDC / Honduras)) (Q27743 whole entry, looked up): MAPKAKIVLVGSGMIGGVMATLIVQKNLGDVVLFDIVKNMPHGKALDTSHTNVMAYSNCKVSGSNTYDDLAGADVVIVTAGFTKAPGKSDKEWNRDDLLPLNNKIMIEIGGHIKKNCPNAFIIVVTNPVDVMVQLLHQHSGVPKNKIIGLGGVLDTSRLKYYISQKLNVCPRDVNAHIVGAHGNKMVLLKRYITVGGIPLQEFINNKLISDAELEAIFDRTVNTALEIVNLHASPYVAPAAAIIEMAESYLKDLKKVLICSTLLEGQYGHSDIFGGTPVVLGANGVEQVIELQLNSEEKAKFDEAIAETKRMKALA

[14] = inhibition of 3D7 malaria parasite growth – strain 3D7 (AID 2306);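 also: 0% = DMSO wells and 100% = chloroquine plus artemisinin control wells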; conditions: P. falciparum 3D7 erythrocytic growth, LDH absorbance, 72 h; at 2 µM; stronger effect = higher value
[15] = measured here: combination with cisplatin, at 0.5 µM

## CCCCCCCCCC(=O)N[C@@H](Cc1c[nH]c2ccccc12)C(=O)N[C@@H](CC(N)=O)C(=O)N[C@@H](CC(=O)O)C(=O)NC1C(=O)NCC(=O)N[C@@H](CCCN)C(=O)N[C@@H](CC(=O)O)C(=O)N[C@H](C)C(=O)N[C@@H](CC(=O)O)C(=O)NCC(=O)N[C@H](CO)C(=O)N[C@@H](C(C)CC(=O)O)C(=O)N[C@@H](CC(=O)c2ccccc2N)C(=O)OC1C (stereo partly drawn)
[1]; at 0.5 µM
  inhibition: -34.4% (inactive) and -31.7% (inactive)
[1]; measured here: combination with BGB at IC20, at 0.5 µM
  inhibition: -39.7% and -27.2%
[1]; measured here: combination with cisplatin at IC20, at 0.5 µM
  inhibition: -14% and -62.4%
[2]; at 0.5 µM
  inhibition: -9.94% (inactive) and -8.88% (inactive)
[2]; measured here: combo with BGB at IC20, at 0.5 µM
  inhibition: -6.42% and -16.2%
[2]; measured here: combo with cisplatin at IC20, at 0.5 µM
  inhibition: -14.7% and -5.25%
[3]; at 0.5 µM
  inhibition: 10.2% (inactive) and 12.2% (inactive)
[3]; measured here: inhibition with BGB combination, at 0.05 µM
  inhibition: -9.69% and -2.7%
[3]; measured here: inhibition with cisplatin combination, at 0.05 µM
  inhibition: -15.8% and -25.8%
[4]; at 0.5 µM
  inhibition: -23.5% (inactive) and -6.81% (inactive)
[4]; [15]
  inhibition: -31.3% and -1.96%
[4]; measured here: combination with cisplatin, at 5 µM
  inhibition: -80.2% and 9.2%
[5]; at 0.5 µM
  inhibition: -16.9% (inactive) and 1.2% (inactive)
[5]; measured here: BGB combination, at 0.5 µM
  inhibition: -8.45% and 11.2%
[5]; measured here: BGB combination, at 5 µM
  inhibition: -21.2% and 5.73%
[5]; measured here: cisplatin combination, at 0.5 µM
  inhibition: -33.4% and -3.35%
[5]; measured here: cisplatin combination, at 5 µM
  inhibition: -35% and -1.3%
[6]; BGB combination, concentration series, at 5 µM
  inhibition: 0.446% and -9.8%
[6]; at 0.5 µM
  inhibition: -0.18% (inactive) and -1.59% (inactive)
[6]; cisplatin combination, concentration series, at 5 µM
  inhibition: 29.6% and 3.48%
[7]; at 0.5 µM
  inhibition: -6.51% (inactive) and -21.5% (inactive)
[7]; measured here: combo with BGB IC20, at 0.5 µM
  inhibition: -8.41% and -24.6%
[7]; measured here: combo with cisplatin IC20, at 0.5 µM
  inhibition: -7.76% and -27.2%
[8]; at 0.5 µM
  inhibition: -50.8% (inactive) and -0.72% (inactive)
[8]; cisplatin combination, at 0.5 µM
  inhibition: -32.6% and -11.3%
[8]; cisplatin combination, at 5 µM
  inhibition: -30.3% and -7.6%
[8]; measured here: BGB IC40 combination 0.05 uM, at 0.05 µM
  inhibition: -7.72% and 14.6%
[8]; single agent, at 5 µM
  inhibition: -22.5% and -17.6%
[9]; at 0.5 µM
  inhibition: -14.5% (inactive) and -23% (inactive)
[9]; cisplatin combo, at 5 µM
  inhibition: -29.9% and -45.9%
[9]; measured here: BGB IC40 combination, at 0.05 µM
  inhibition: -12.3% and 4.76%
[9]; [15]
  inhibition: -0.362% and -63.9%
[9]; single agent, at 5 µM
  inhibition: -26.6% and -8.51%
[10]; at 0.5 µM
  inhibition: 12.4% (inactive) and 0.47% (inactive)
[10]; measured here: with BGB IC20 combination, at 0.5 µM
  inhibition: 12.1% and 6.43%
[10]; measured here: with cisplatin IC20 combination, at 0.5 µM
  inhibition: 10.6% and -4.18%
[10]; single agent, at 0.05 µM
  inhibition: -15.3% and 8.61%
[10]; single agent, at 5 µM
  inhibition: 20.8% and -15.6%

## COc1ccc2nccc([C@@H](O)CN3CC[C@H](NCc4nc5c(cc4Cl)SCC(=O)N5)[C@H](F)C3)c2c1
[11]
  growth inhibition: 94% (active) and 100% (active)
[12]
  inhibition: 10% (inactive) and 20% (inactive)
[13]
  inhibition: -3% (inactive) and 1% (inactive)
[14]
  growth inhibition: 94% (active) and 99% (active)

## CO[C@H](C)[C@H](NC(=O)[C@H](CC(C)C)[C@H](CCC(F)(F)F)N(O)C=O)C(=O)Nc1nccs1
[11]
  growth inhibition: 96% (active)
[12]
  inhibition: 0% (inactive)
[13]
  inhibition: 1% (inactive)
[14]
  growth inhibition: 99% (active)

## CC[C@@H]([C@@H](CC(C)C)C(=O)N[C@@H](CCCCNC(=O)OCc1ccccc1)C(=O)Nc1ccccn1)N(O)C=O
[11]
  growth inhibition: 99% (active)
[12]
  inhibition: -7% (inactive)
[13]
  inhibition: -8% (inactive)
[14]
  growth inhibition: 98% (active)

## COc1ccc(Nc2nc(NN=Cc3cc(Br)c(O)cc3O)nc(Nc3ccc([N+](=O)[O-])cc3)n2)cc1
[11]
  growth inhibition: 23% (inactive)
[12]
  inhibition: 30% (inactive)
[13]
  inhibition: 4% (inactive)
[14]
  growth inhibition: 97% (active)

## NC(N)=NN=Cc1c[nH]c2ccc(-c3ccccc3)cc12
[11]
  growth inhibition: 61% (active)
[12]
  inhibition: 15% (inactive)
[13]
  inhibition: -2% (inactive)
[14]
  growth inhibition: 84% (active)

## CCCCCC(C)C(C)c1cc(O)c2c(c1)OC(C)(C)CC2=Cc1ccncc1 (stereo not drawn)
[11]
  growth inhibition: 78% (active)
[12]
  inhibition: -8% (inactive)
[13]
  inhibition: 2% (inactive)
[14]
  growth inhibition: 100% (active)

## COc1ccc(Nc2nc(NN=Cc3cc(Br)ccc3O)nc(Nc3ccc([N+](=O)[O-])cc3)n2)cc1
[11]
  growth inhibition: 37% (inactive)
[12]
  inhibition: 27% (inactive)
[13]
  inhibition: 7% (inactive)
[14]
  growth inhibition: 97% (active)

## CCCO[C@H](C(=O)OC)[C@@H](CC1Cc2ccccc2C1)C(=O)NCCC1=CCCCC1
[11]
  growth inhibition: 57% (active)
[12]
  inhibition: 6% (inactive)
[13]
  inhibition: 1% (inactive)
[14]
  growth inhibition: 93% (active)

## CCC[C@@H](C(=O)NCCc1cccc(OC)c1)N1C(=O)c2c(ccc(OC)c2OC)C1C(=O)Nc1c(C)cccc1C (stereo partly drawn)
[11]
  growth inhibition: 32% (inactive)
[12]
  inhibition: 6% (inactive)
[13]
  inhibition: 3% (inactive)
[14]
  growth inhibition: 94% (active)

## Cc1cc(-c2cc(-c3ccc(OCCN(C)C)cc3)[nH]c2-c2ccc3c(c2)CCC3=NO)ccn1
[11]
  growth inhibition: 92% (active)
[12]
  inhibition: -13% (inactive)
[13]
  inhibition: -3% (inactive)
[14]
  growth inhibition: 100% (active)

Source: PubChem BioAssay
